DT40 TDP1 CPT = growth inhibition of DT40 Tdp1-/-;hTDP1 cells with camptothecin (screen for TDP1 inhibitors); chicken DT40 Tdp1-/-;hTDP1 cells + 20 nM CPT, ATP luminescence, 48 h; Potency, µM (titrated, usually from 46.2 µM), inactives show top-dose activity change, negative = growth inhibition, actives largely listed as inhibitors; 12% of 420,000 active; note: potency is the fitted concentration of half-maximal effect; nearly all actives have a fitted effect of over 55% in size
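Cell growth measured by CellTiter-Glo luminescence after a minimum 48 h, 37 C compound exposure with 20 nM CPT in Tdp1-knockout DT40 cells stably expressing hTDP1, seeded 400/well; qHTS titration format.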
ELG1 repair inh = ELG1-dependent DNA repair inhibition; 2.3% of 330,000 active; HEK293T ELG1-luciferase reporter, luminescence, 16 h; DNA damage induced by 5-fluorouridine; Potency, µM (highest dose often 46.1 µM), for the others: top-dose activity change, negative = inhibition, usual class: inhibitors; AID 504467; note: potency is the fitted concentration of half-maximal effect; nearly all actives have a fitted effect of over 55% in size
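Luminescence from the luciferase reporter, measured 30 min after ONE-Glo reagent at room temperature, was the read-out. Beforehand, 2,000 cells per well were exposed for 16 hr at 37 °C to 5-fluorouridine together with compound or vehicle.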
TDP1 cell noCPT = qHTS for Inhibitors of human tyrosyl-DNA phosphodiesterase 1 (TDP1): qHTS in cells in absence of CPT | Potency, µM (titrated, usually from 46.2 µM), inactives show top-dose activity change, negative = growth inhibition, most hits filed as inhibitors | 15% of 420,000 active | DT40 Tdp1-/- hTDP1 cells, no CPT, ATP luminescence, 48 h | AID 686978, 2013; note: potency is the fitted concentration of half-maximal effect; nearly all actives have a fitted effect of over 55% in size
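Readout: luminescence from CellTiter-Glo after 30 min in the dark at RT. Cells: DT40 Tdp1-/- with stable hTDP1, 400/well. Exposure: compounds alone, ≥48 hr, 37 °C.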
Giardia kill = Giardia lamblia killing | Giardia lamblia trophozoite viability | activity change, % at 7.66 µM, hits read low | 0.15% of 340,000 active | AID 540267; in the data active = activity change below about -80%; inconclusive = between about -30% and that limit;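 note: parasites exposed to compound for two days anaerobically before the ATP read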
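Trophozoite viability was measured as ATP-dependent luminescence, read 15-30 min after reagent addition. Before that, parasites at 100 cells/well were exposed to compounds for 48 h, anaerobically, at 37 deg C.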
IL1B secr inh = blocks inflammasome-driven IL-1 beta release; THP-1 LPS/ATP IL-1B secretion, AlphaLISA, 16 h; stronger effect = lower value; activity change, % at 57.5 µM; 4.7% of 360,000 active; AID 743279; in the data active = activity change below about -50%; inconclusive = mostly about -30% to -49%
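THP-1 cells pretreated 1 hr with compounds (up to 57.5 uM final), then stimulated with LPS (250 ng/mL final) plus ATP (1.25 mM final); secreted IL-1B measured by AlphaLISA after 16 hr, decreased signal indicating inhibition.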
TDP1 inh = inhibitors of human tyrosyl-DNA phosphodiesterase TDP1; recombinant TDP1, AlphaScreen DNA substrate cleavage; Potency, µM (series often up to 130 µM), for the others: at the top dose activity change, negative = inhibition, most hits filed as inhibitors; 0.28% of 350,000 active; note: potency is the fitted concentration of half-maximal effect; nearly all actives have a fitted effect of over 40% in size
Target sequence (Q9NUW8 whole entry, looked up): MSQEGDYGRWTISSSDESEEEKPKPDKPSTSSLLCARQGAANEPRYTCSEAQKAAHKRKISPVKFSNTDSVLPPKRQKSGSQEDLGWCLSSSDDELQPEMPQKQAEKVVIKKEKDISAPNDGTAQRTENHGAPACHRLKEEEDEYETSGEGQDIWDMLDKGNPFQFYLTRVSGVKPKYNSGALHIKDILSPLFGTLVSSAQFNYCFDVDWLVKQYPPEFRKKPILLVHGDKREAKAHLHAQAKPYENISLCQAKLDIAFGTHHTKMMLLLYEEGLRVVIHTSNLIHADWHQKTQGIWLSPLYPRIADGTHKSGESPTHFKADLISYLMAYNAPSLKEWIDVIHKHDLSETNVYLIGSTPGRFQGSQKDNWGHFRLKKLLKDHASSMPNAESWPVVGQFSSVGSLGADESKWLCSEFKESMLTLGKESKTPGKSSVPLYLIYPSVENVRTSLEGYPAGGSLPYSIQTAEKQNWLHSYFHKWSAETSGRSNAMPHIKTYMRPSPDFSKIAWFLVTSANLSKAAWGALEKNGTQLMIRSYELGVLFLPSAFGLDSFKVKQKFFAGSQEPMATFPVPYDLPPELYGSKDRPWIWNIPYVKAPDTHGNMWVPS
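Signal: AlphaScreen proximity between streptavidin donor and anti-FITC acceptor beads on intact substrate. Reaction: Tdp1 1 nM, substrate 15 nM final, 5 min RT after 15 min compound preincubation.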
Active calls of the source: *; u = inconclusive; x = no result shown; [ ] = dose if it differs, or a comment. In the library only some 19% were active in any assay of this set; here they are far more common. Unless noted, calls come from the whole dose curve; as a rule, active = well fitted curve in the direction sought with a large enough effect; inconclusive = small, poorly fitted or top-dose-only effect, or another doubt; inactive = no such curve, though single readings can be large; an effect the other way counts as inactive or inconclusive. % is set by controls: 0 for no effect and ±100 for the full control effect.

SMILES | DT40 TDP1 CPT | ELG1 repair inh | TDP1 cell noCPT | Giardia kill | IL1B secr inh | TDP1 inh
CCCCNC(=O)C1CCC(CNS(=O)(=O)c2c(C)cc(C)cc2C)CC1 (centres undefined) | u | -12% | u | 2 | -12 | x
CCCCn1c(-c2ccccc2C)nc2cc3[nH]c(=O)c(C(C)C)nc3cc21 | 21µM* | -4% | u | u | -26 | x
O=C(NCc1cccs1)C1CCCN(S(=O)(=O)c2ccc3c(c2)OCO3)C1 (centres undefined) | -24% | -12% | u | 0 | 4 | 5%
COc1ncc2nc(C)c(=O)n(-c3ccccc3)c2n1 | 8% | x | -8% | x | x | x
Cc1noc(C)c1C(=O)OCC(=O)c1c(N)n(CC(C)C)c(=O)n(C)c1=O | 18µM* | u | u | -5 | 1 | -2%
COc1ccc(-c2nc(CSCC(=O)N3CCN(c4ccccc4)CC3)c(C)o2)cc1 | 10µM* | x | 10µM* | x | x | 8%
Cc1cccc(C(=O)N/C(=C\c2ccco2)C(=O)N2CCCC2)c1 | -3% | 24% | -25% | 2 | 9 | 0%
Cc1ccc(/C=N/NC(=O)c2cccs2)s1 | -20% | u | -8% | -6 | -4 | 3%
CS(=O)(=O)c1ccc(C(=O)OCC(=O)Nc2ccc(OC(F)(F)F)cc2)cc1[N+](=O)[O-] | 8.9µM* | x | 10µM* | 13 | x | 2%
COc1cccc(-c2oc3c(c2C#CCCO)C(O)CCC3)c1 (centres undefined) | -8% | x | -15% | x | 3 | x
CCOc1ccc(OCC)c(NC(=O)C2CCCN(S(=O)(=O)c3ccc(C)cc3)C2)c1 (centres undefined) | 26µM* | u | 16µM* | 12 | 18 | 2%
COc1ccc(C(CC(=O)Nc2ccc(C)c(C)c2)N2Cc3ccccc3C2=O)cc1OC (centres undefined) | 15µM* | x | 21µM* | x | x | 3%
O=C(NCc1cccc(Cl)c1)C1CCN(c2nn3cc(-c4ccc(F)cc4)nc3s2)CC1 | u | x | u | x | x | 0%
CCOC(=O)[C@]12CCCC=C1N(CCC1=CCCCC1)C(=O)[C@H](CC(=O)NCCc1ccccc1OC)C2 | 13µM* | x | 13µM* | x | -24 | x
CCN(C(=O)Cn1c(C(=O)OC)cc2sccc21)c1cccc(C)c1 | 23µM* | x | u | x | x | 1%
CC1CCN(S(=O)(=O)c2ccc3c(c2)CCN3)CC1 | -12% | x | -22% | x | x | 3%
Cc1cc(C)cc(-n2ccnc2SCC(=O)Nc2ccc3c(c2)OCCO3)c1 | -26% | -10% | -24% | -2 | u | 9%
O=C(COC(=O)/C=C/c1ccco1)Nc1ccccc1 | -12% | 2% | 3% | 0 | -2 | x
O=C1C(=O)N(Cc2cccc([N+](=O)[O-])c2)c2ccccc21 | 0.65µM* | -14% | 0.92µM* | -25 | -24 | -6%
CN1CCN(C2=C(Cl)C(=O)c3ccccc3C2=O)CC1 | 2.3µM* | x | 2.6µM* | 12 | -104* | x
COc1ccc(N(C)S(=O)(=O)c2cccc(C(=O)N3CCN(c4cccc(C)c4C)CC3)c2)cc1 | u | x | 16µM* | -30 | u | x
COC(=O)N1CCC2(CCCN(C(c3ccccc3)c3ccccc3)C2)CC1 | 13% | x | -25% | x | x | x
COc1ccccc1/C=C/C(=O)Nc1nc2n(n1)C(c1ccc(F)cc1)C=C(c1ccccc1)N2 (centres undefined) | 10µM* | x | 4.6µM* | x | x | 9%
COc1ccc(Cn2c(SCC(=O)Nc3ccc(OC)cc3)nc3ccccc32)cc1 | 26µM* | x | u | x | x | 4%
CC(Oc1ccc(Cl)cc1Cl)C(=O)Nc1ccc(O)cc1 (centres undefined) | -23% | u | u | 22 | -66* | 0%
SMILES | DT40 TDP1 CPT | ELG1 repair inh | TDP1 cell noCPT | Giardia kill | IL1B secr inh | TDP1 inh
COc1cccc(C(NC(C)=O)c2nc(-c3ccc(F)c(Cl)c3)cs2)c1 (centres undefined) | -14% | x | -25% | x | -23 | x
COc1cccc(NC(=O)Cn2cc(S(=O)(=O)Cc3ccccc3F)c3ccccc32)c1 | 16µM* | x | 18µM* | x | x | 5%
Cc1ccc2nc(-c3ccc(Cl)c(NC(=O)c4cccc([N+](=O)[O-])c4C)c3)oc2c1 | u | x | 4% | x | x | 3%
O=c1[nH]c2ccccc2cc1-c1nnn(-c2ccc(Cl)c(Cl)c2)n1 | 7.3µM* | x | u | 9 | 4 | x
Fc1cccc(/C=C2\CCCC3=C2NC(=S)NC3c2cccc(F)c2)c1 (centres undefined) | u | u | 21µM* | 6 | -12 | 10%
COC(=O)[C@]12CCCCC=C1N(CCc1ccc(OC)c(OC)c1)C(=O)[C@H](CC(=O)N1CCCCC1)C2 | u | x | u | x | -13 | x
COc1ccc(/C=N/NC(=O)c2ccc(COCC(F)(F)C(F)F)cc2)cc1 | 6% | -1% | -2% | -8 | -12 | 3%
Cc1cccc(C)c1NC(=O)c1sc(-n2nc(C)c(Cc3ccc4c(c3)OCO4)c2C)nc1C | -11% | x | -21% | x | x | 1%
CSc1ccc(S(=O)(=O)N2CCC(C(=O)N3CCc4ccccc4C3)CC2)cc1 | u | -9% | u | 15 | -64* | 1%
COC(=O)c1cccc(NS(=O)(=O)c2ccc(OC)c(C(=O)N3CCOCC3)c2)c1C | -1% | -2% | -2% | -11 | -4 | 3%
Cc1ccc(OCC(=O)N(C)CC(=O)N(CC(C)C)c2c(N)n(CC(C)C)c(=O)[nH]c2=O)c(C)c1 | -9% | u | -7% | -13 | -4 | x
O=C(Cn1nnc2ccccc2c1=O)NCc1ccco1 | -28% | 4% | -11% | -5 | -5 | 0%
Cn1nc([N+](=O)[O-])nc1S(C)(=O)=O | 4.6µM* | u | 4.6µM* | -12 | -101* | 2%
COC(=O)c1ccc(COc2cccc3c2OC(C)(C)C3)cc1 | u | 10% | -28% | -4 | 6 | 7%

Source: PubChem (National Center for Advancing Translational Sciences (NCATS))
